Source: PubChem
Most compounds without a hit are left out; they make up all but 1.6% or so of the library.
KCNQ2 inh = blocks the rat KCNQ2 potassium channel. O88943. CHO-K1 KCNQ2, FluxOR thallium flux, 20 min; hits give low values. B-score at 10 µM. hit rate 1.1% among 310,000. AID 2156;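 active means fluorescence ratio B-score at most minus 3 library SDs, with starting brightness B-score within 2 library SDs, cut at about -5.5 in these data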
Target sequence (O88943 whole entry, looked up): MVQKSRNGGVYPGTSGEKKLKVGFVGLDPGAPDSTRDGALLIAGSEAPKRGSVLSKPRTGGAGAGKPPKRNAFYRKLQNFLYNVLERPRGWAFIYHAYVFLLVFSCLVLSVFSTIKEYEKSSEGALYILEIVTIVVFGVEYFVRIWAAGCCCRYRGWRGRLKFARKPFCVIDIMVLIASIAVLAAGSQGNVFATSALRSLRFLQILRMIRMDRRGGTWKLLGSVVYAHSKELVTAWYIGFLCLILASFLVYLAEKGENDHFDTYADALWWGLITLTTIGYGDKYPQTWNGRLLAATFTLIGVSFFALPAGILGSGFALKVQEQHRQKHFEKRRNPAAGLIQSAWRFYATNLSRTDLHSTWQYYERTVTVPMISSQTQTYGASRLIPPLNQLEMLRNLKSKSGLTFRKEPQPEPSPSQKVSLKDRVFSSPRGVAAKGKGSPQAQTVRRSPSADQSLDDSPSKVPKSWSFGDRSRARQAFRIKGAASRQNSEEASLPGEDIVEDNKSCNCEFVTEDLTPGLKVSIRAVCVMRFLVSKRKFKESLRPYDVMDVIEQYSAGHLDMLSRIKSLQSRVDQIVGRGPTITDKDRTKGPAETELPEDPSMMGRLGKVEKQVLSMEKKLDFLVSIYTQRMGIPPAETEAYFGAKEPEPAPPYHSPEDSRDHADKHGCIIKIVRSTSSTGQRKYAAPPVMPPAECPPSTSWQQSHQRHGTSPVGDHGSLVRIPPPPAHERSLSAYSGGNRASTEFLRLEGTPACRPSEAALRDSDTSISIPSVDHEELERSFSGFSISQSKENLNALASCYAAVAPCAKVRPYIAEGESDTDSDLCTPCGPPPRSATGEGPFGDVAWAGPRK
KCNQ2 enhance = potentiators of rat KCNQ2 potassium channel | O88943 | CHO-K1 KCNQ2, FluxOR thallium flux fluorescence; hits give high values | B-score at 10 µM | hit rate 0.54% among 310,000;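 active means fluorescence ratio B-score at least 3 SD of library B-scores, with initial fluorescence B-score within 3 of them, cut at about 5.3 in these data; same plate scores as AID 2156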;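 further: B-score of peak minus minimum over baseline fluorescence ratio after K+ and Tl+ stimulus; positive B-score means potentiation of KCNQ2 with more thallium influx and brighter signal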
Numbers without * were called inactive; i = inactive; . = no result given.

SMILES | KCNQ2 inh | KCNQ2 enhance
COc1cc(C(CCN2CCN(c3ccccc3)CC2)c2c(OC)cc(OC)c3c(C)cc(=O)oc23)cc(OC)c1OC (configuration not stated) | i | .
Cn1c(-[n+]2c(-c3ccccc3)cc(-c3ccccc3)cc2-c2ccccc2)nc2c([N+](=O)[O-])cccc21 | i | .
O=C(N1CCOCC1)C12CC3CC(C1)CC(n1cnc(Cl)n1)(C3)C2 | i | 3.39
COc1ccccc1/C=N/NC(=O)c1c(-c2ccccc2)noc1C | i | .
Cn1c(CCNC(=O)c2ccco2)nc2cc(NC(=O)c3ccco3)ccc21 | i | .
O=C(COc1cccc2ccccc12)N1c2ccccc2CCc2ccccc21 | -7.15* | -7.15
C/C(=N\NS(=O)(=O)c1ccc([N+](=O)[O-])cc1)c1c[nH]c2ccccc12 | i | .
CCOc1cc(-c2nc(-c3ccc(C)nc3OCC)no2)cc(OCC)c1OCC | i | .
Cc1cc(C)n(CC(=O)NC2CCCN(Cc3ccc(Cl)cc3)C2)n1 (configuration not stated) | i | 0.48
Cc1cccc(C(=O)NC(=S)NNC(=O)c2cccs2)c1 | i | 8.19*
COc1ccc(N=Nc2ccc(O)c3ncccc23)cc1 | i | 4.69
N#C/C(=C\c1ccc(N2CCOCC2)o1)C(=O)NC1CCCCC1 | i | .
Cc1cc(-c2ccc(S(=O)(=O)N(C)c3ccc(C)c(C)c3)s2)on1 | -6.71* | -6.71
Cc1ccccc1C(=O)NNC(=S)NC(=O)c1ccccc1 | i | 5.31*
O=C(Nc1cc(Cl)ccc1O)c1cc2n(n1)C(C(F)(F)F)CC(c1ccc3c(c1)OCO3)N2 (configuration not stated) | i | .
COc1cc(N/N=C/c2ccc(N(C)C)cc2)ncn1 | i | .
CCc1cc2c(=O)[nH]c(N3CCCC3)nc2s1 | i | .
CC(C(=O)Nc1ccccc1)C(=O)Nc1ccccc1 | i | 0.59
O=C(OCn1ncc(Br)c(Br)c1=O)c1ccc(F)cc1 | -5.6* | -5.6
O=C(Nc1cnn(C23CC4CC(CC(C4)C2)C3)c1)c1cc(-c2ccccc2)on1 | i | 0.83
O=C(NCc1ccccc1)c1noc2c1CCCC2 | i | .
CCOC(=O)N1CCN(C(=O)c2ccc(N(Cc3ccccc3)S(C)(=O)=O)cc2)CC1 | i | .
CCN1/C(=C/c2ccc3ccccc3[n+]2CC)C=Cc2ccccc21 | -14.6* | -14.6
CCOC(=O)/C(C(=O)Nc1ccc(Cl)cc1Cl)=C1/NC(C)(C)Cc2ccccc21 | -6.3* | -6.3
Cc1ccc(S(=O)(=O)N2CCC(=O)N(C(COCc3ccc(Cl)cc3Cl)Cc3ccccc3)CC2)cc1 (configuration not stated) | -5.97* | -5.97
SMILES | KCNQ2 inh | KCNQ2 enhance
CC(=O)c1cc2c(cc1NC(=O)Nc1cccc(Cl)c1)OCCO2 | -6.3* | -6.3
Cc1ccc(C(=O)Oc2cccc(NC(=O)c3ccccc3)c2)cc1C | i | .
Cc1c(Br)c([N+](=O)[O-])nn1CC(=O)N1CCCc2ccccc21 | i | .
Cc1cccn2cc(-c3cc4ccccc4oc3=O)nc12 | i | .
CC(C)C(c1nnnn1Cc1ccc(F)cc1)N1CCN(C(=O)c2ccco2)CC1 (configuration not stated) | i | .
CN(Cc1ccon1)C(=O)CCc1nnc(CCCCc2ccccc2)o1 | i | 1.03
NNC(=S)NC1CCCCCCCCCCC1 | -6.88* | -6.88
COc1cccc(NC(=O)c2nc(SC)ncc2Cl)c1 | i | 0.34
CC(C)CCN1C(Nc2ccccc2)=NC[C@@H]1Cc1ccccc1 | i | .
CCOc1cc(CNC2CCCC2)c(Cl)cc1OCC(=O)Nc1ccccc1 | i | .
CCOC(=O)c1sc(NC(=O)c2ccncc2)c(C#N)c1C | i | 0.3
Cc1ccnc(OC(C(=O)O)C(OCc2ccccc2)(c2ccccc2)c2ccc(C(F)(F)F)cc2)n1 (configuration not stated) | -6.09* | -6.09
Clc1ccc(OCCN2CCN(c3ncnc4sccc34)CC2)cc1 | -6.05* | -6.05
O=C(Nc1ccc2c(c1)N(S(=O)(=O)c1cccs1)CCC2)c1c(F)cccc1Cl | -6.39* | -6.39
CCOC(=O)Cn1c(=NC(=O)CSC(C)=O)sc2cc(OC)ccc21 | i | .
Nc1nc(NCCOCCO)nc(Nc2cccc(F)c2)c1[N+](=O)[O-] | i | 2.26
Cc1ccc2nc(N/N=C/c3ccccc3C#N)nc(-c3ccccc3)c2c1 | -6.03* | -6.03
Cc1nnc(Sc2cc(NCCO)c([N+](=O)[O-])c3nonc23)s1 | -7.52* | -7.52
COc1ccc(C(O)c2nc3ccccc3n2C(C)C)cc1 (configuration not stated) | i | 0.25
CCCCN(C)Cc1c(C(=O)N2CCc3ccccc3C2)nc2ccc(Cl)cn12 | -5.64* | -5.64
COc1ccccc1CC(=O)NC12CC3CC(CC(C3)C1)C2 | i | 3.87
O=C1c2ccccc2NC(c2ccc(F)cc2)N1Cc1ccco1 (configuration not stated) | i | 0.53
CC(C)n1nc(C(=O)Nc2ccccc2N2CCOCC2)c2ccccc2c1=O | i | .
O=C(NC(=S)Nc1ccccc1F)C1CCCCC1 | i | .
CSc1cccc(NC(=O)N2CCN(C)CC2)c1 | i | 0.01
SMILES | KCNQ2 inh | KCNQ2 enhance
Cc1ccc(CCN2CC(C(=O)NCCC(C)C)CC2=O)cc1 (configuration not stated) | i | 0.32
O=C(COC(=O)c1cc(Br)ccc1O)NNC(=O)c1ccc([N+](=O)[O-])cc1 | i | 0.56
CC(C)[C@H](NC(=O)N1c2ccccc2NC(=O)[C@@H]1C(C)C)C(=O)N[C@@H](Cc1ccccc1)C(=O)O | i | .
CC(C)c1ccc(C(=O)NCCCN2CCOCC2)cc1 | i | .
CCOc1nc(Nc2ccc(OC)c(Cl)c2)nc(OCC)n1 | i | .
CCCCN(C)CCCNC(=O)c1cccc(N2CCCC2=O)c1 | i | 1.63
O=C(Cc1sc(-c2ccccc2)nc1-c1ccccc1)Nc1ccccc1 | i | 0.16
CC(=O)Nc1ccc(NC(=O)CC23CC4CC(CC(C4)C2)C3)cc1 | i | 2.21
CCCCC(CC)CNC(=O)c1ccc2c(c1)OCO2 (configuration not stated) | -7.03* | -7.03
CC(=O)c1ccc(S(=O)(=O)N2CCNCC2)cc1 | i | .
CC(=O)C1=C(c2ccccc2)NC(=O)NC1c1ccccc1 (configuration not stated) | i | 0.49
CCc1ccc(-c2cc(C(=O)NCCCn3ccnc3)c3ccccc3n2)s1 | -8.18* | -8.18
S=c1[nH]nc(-c2ccncc2)n1/N=C/c1cn(-c2ccccc2)nc1-c1ccccc1 | i | .
CCc1nc(Sc2nnnn2-c2ccccc2)c2c3c(sc2n1)CCCC3 | -5.92* | -5.92
Cc1cc(C)c(C)c(S(=O)(=O)NCc2cccnc2)c1C | i | 1.12
O=C(CSc1ccccn1)N1CCCC(Nc2ccccc2)C1 (configuration not stated) | i | .
CCSc1n[nH]c2nc3c(c(=O)n12)C1(CCCC1)Cc1ccccc1-3 | i | .
CC(OC(=O)c1ccccc1NS(=O)(=O)c1cccc(C(F)(F)F)c1)C(=O)N(C)Cc1ccccc1 (configuration not stated) | -6.47* | -6.47
COc1ccc(CNCCC(c2ccccc2)c2ccc3c(c2)OCO3)cc1 (configuration not stated) | i | .
